In the supplement of paper PMC11732987, “Enantioselective OTUD7B fragment discovery through chemoproteomics screening and high-throughput optimisation” (Communications Chemistry, 2025):

Tests used:
Test in all cases: log2 ratio of Biotin-Ahx-Ub-VS probe labelling (fragment/DMSO); higher = less target engagement (more negative = stronger competition), active = hit call of the paper (q ≤ 0.05, log2 ratio ≤ -1)
Settings in all cases: compound concentration: 200 uM; treatment time: 3 h
USP34 = USP34 (UniProt Q70CQ2)
Sequence of USP34 (Q70CQ2 whole entry, the tested form may be a part): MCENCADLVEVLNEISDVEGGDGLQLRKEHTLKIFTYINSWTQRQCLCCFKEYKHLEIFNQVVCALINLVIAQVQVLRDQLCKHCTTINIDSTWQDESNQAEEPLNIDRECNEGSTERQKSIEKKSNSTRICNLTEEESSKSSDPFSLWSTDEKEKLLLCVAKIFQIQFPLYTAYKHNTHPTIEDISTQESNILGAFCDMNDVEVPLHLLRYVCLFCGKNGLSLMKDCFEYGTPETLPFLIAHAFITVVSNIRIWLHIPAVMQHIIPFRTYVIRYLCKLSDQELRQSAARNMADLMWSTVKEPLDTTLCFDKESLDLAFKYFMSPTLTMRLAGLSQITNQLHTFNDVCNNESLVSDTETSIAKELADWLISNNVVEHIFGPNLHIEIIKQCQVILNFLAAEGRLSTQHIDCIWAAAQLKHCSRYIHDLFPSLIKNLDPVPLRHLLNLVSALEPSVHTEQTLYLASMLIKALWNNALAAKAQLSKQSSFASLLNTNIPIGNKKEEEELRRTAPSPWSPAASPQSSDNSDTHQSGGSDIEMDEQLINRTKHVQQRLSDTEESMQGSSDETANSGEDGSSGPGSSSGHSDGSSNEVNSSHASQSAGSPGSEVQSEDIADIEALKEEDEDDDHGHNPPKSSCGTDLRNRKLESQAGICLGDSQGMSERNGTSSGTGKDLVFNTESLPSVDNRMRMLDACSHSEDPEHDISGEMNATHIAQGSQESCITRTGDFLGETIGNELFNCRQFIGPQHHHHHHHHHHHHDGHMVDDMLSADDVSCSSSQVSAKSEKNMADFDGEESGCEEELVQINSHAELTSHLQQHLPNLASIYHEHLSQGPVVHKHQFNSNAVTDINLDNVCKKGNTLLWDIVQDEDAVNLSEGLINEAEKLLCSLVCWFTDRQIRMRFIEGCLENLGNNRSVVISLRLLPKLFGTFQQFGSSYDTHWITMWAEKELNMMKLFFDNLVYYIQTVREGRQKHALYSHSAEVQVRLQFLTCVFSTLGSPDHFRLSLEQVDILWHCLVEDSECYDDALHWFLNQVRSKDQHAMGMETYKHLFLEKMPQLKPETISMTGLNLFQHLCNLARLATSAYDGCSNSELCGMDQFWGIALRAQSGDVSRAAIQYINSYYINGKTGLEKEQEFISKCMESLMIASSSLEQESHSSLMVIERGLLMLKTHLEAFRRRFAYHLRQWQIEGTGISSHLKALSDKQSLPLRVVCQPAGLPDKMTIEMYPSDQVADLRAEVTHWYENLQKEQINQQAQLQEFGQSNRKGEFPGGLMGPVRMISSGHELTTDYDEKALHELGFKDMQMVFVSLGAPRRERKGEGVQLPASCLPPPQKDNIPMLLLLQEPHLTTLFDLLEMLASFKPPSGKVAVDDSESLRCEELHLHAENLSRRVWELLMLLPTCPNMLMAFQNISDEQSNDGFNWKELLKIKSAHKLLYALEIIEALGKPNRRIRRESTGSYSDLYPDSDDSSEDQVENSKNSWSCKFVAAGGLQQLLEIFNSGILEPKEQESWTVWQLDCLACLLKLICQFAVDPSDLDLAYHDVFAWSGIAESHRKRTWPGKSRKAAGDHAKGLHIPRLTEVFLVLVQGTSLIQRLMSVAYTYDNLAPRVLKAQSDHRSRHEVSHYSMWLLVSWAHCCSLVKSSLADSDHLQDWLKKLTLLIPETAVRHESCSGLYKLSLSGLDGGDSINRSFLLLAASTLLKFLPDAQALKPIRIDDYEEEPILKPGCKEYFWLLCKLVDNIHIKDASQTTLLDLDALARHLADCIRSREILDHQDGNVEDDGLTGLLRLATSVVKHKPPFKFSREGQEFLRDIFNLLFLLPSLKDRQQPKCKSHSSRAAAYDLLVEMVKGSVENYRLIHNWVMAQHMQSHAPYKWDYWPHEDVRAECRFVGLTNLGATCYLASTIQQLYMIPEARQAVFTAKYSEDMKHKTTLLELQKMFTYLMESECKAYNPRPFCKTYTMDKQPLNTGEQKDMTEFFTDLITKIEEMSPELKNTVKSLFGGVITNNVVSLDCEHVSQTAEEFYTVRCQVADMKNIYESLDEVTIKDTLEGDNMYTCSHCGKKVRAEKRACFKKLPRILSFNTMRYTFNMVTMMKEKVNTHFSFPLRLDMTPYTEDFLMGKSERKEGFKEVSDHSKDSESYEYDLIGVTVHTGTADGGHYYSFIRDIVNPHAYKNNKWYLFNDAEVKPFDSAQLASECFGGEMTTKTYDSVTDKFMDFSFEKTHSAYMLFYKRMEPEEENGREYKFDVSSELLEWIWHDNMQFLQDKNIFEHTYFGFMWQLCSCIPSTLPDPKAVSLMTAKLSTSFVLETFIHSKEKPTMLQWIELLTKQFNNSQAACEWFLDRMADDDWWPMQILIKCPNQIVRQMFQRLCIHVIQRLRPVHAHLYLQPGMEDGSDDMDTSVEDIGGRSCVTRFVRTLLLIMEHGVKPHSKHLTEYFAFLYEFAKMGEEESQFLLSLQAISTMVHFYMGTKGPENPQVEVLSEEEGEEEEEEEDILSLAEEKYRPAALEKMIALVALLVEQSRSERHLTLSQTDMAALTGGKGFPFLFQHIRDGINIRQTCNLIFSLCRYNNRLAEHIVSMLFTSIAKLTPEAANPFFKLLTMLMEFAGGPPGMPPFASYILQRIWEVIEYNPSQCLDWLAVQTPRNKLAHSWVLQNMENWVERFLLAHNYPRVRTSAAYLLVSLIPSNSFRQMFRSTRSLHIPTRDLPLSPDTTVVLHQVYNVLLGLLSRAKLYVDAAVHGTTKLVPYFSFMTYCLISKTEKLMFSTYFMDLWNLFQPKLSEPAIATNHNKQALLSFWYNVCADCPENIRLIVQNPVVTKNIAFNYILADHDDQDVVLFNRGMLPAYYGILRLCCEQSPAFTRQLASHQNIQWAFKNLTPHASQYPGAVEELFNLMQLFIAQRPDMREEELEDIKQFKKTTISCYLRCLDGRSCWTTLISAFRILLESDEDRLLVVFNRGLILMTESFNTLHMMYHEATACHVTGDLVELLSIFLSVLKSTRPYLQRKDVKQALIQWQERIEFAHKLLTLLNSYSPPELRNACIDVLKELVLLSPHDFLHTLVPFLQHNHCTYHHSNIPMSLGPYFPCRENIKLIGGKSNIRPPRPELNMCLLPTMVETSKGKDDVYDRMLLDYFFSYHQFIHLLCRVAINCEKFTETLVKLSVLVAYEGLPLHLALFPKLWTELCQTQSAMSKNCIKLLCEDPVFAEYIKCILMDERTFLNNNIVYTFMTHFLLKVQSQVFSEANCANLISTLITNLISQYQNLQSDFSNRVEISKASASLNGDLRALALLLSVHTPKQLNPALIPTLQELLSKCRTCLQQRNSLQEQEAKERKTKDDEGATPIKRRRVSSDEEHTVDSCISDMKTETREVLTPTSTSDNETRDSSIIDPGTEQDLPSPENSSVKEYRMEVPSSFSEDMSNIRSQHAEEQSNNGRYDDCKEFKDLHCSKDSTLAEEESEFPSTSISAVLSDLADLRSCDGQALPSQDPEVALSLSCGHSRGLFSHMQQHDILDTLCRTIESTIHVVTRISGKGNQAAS
Procedure, shortened: (§1)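 Fragment (200 µM) or vehicle was incubated for 3 h with triplicate HEK293T lysate samples of 495 µg, which were then treated with Biotin-Ahx-Ub-VS at 0.5 µM final for 1 h. Labelled DUBs were enriched on NeutrAvidin, digested with LysC and trypsin, and analysed by diaPASEF LC-MS/MS. Values are average log2 fragment/vehicle ratios from an unpaired t-test on global-median-normalised Spectronaut label-free quantities, using proteins with ≥2 unique peptides.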

USP36 = target: T1, USP36 (UniProt Q9P275)
T1 sequence (whole entry): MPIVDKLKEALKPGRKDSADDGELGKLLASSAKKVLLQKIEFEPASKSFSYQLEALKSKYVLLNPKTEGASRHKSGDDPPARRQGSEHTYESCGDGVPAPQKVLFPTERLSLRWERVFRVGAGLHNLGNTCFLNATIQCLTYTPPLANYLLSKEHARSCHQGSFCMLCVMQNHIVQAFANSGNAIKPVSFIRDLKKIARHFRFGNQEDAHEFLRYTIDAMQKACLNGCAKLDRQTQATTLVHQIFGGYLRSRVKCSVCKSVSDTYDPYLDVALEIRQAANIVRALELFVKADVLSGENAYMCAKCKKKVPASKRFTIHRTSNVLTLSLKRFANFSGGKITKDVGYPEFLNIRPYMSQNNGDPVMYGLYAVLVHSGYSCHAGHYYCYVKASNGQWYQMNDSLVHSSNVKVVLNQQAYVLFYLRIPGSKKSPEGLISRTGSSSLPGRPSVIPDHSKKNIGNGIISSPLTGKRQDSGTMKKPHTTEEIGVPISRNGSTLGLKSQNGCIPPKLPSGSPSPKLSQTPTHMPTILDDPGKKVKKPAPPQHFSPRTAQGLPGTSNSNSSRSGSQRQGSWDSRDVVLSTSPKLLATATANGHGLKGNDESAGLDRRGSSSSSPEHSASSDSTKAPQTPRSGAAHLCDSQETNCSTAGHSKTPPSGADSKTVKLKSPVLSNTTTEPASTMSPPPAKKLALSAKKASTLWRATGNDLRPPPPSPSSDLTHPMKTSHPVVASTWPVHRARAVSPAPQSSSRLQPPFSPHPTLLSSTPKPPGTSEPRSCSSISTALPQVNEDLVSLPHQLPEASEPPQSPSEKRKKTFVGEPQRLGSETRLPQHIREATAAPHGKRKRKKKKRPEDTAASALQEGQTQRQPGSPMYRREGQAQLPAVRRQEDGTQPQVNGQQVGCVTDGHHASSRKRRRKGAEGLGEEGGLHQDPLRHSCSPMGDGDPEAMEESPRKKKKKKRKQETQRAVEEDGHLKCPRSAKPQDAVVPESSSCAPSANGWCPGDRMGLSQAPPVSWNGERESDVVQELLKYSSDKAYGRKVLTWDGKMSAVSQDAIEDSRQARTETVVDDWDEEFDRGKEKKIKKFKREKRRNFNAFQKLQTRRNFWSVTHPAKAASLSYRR
Procedure, shortened: as §1

USP38 = target: T2, USP38 (UniProt Q8NB14)
T2 sequence (whole entry): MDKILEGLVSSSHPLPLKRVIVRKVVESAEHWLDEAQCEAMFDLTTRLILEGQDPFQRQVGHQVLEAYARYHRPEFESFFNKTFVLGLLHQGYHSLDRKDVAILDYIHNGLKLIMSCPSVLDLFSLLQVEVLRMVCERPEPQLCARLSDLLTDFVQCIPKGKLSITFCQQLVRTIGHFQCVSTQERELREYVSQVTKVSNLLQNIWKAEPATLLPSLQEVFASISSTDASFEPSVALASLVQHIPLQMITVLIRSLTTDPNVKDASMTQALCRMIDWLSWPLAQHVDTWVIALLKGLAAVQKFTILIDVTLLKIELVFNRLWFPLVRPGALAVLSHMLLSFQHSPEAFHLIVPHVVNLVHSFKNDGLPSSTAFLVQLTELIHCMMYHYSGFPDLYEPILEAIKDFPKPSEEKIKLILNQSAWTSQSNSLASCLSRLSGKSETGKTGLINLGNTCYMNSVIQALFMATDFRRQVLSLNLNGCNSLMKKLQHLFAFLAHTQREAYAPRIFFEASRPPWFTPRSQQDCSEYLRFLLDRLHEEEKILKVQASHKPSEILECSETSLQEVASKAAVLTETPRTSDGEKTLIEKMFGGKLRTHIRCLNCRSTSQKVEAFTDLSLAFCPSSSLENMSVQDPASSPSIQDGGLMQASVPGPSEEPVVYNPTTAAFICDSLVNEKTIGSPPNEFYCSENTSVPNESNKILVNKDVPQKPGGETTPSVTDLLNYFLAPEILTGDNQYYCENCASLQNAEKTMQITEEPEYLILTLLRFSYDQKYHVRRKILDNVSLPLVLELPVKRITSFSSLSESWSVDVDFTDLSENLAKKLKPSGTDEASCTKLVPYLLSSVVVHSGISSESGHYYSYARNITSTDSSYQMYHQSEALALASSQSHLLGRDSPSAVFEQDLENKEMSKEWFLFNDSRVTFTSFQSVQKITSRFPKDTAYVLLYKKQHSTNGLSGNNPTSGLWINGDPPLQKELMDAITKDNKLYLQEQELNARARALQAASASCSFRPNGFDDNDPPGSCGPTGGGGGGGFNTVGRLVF
Procedure, shortened: as §1

USP39 = target: T3, USP39 (UniProt Q53GS9)
T3 sequence (whole entry): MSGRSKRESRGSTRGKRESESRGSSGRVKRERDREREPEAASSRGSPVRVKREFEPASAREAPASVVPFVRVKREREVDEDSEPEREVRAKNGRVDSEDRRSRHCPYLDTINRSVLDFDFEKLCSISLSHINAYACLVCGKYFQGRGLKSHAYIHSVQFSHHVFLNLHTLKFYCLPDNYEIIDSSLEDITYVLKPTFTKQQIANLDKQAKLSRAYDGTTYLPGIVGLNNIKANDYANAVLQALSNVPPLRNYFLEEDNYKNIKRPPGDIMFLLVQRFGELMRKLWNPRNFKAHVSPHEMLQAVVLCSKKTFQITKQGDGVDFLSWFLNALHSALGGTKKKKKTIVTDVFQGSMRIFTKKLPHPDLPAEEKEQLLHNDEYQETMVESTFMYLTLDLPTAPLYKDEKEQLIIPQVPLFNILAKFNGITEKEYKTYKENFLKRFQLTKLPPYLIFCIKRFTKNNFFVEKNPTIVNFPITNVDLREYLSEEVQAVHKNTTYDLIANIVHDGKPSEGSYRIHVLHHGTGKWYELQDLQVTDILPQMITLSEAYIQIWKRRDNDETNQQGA
Procedure, shortened: as §1

USP4 = target: T4, USP4 (UniProt Q13107)
T4 sequence (whole entry): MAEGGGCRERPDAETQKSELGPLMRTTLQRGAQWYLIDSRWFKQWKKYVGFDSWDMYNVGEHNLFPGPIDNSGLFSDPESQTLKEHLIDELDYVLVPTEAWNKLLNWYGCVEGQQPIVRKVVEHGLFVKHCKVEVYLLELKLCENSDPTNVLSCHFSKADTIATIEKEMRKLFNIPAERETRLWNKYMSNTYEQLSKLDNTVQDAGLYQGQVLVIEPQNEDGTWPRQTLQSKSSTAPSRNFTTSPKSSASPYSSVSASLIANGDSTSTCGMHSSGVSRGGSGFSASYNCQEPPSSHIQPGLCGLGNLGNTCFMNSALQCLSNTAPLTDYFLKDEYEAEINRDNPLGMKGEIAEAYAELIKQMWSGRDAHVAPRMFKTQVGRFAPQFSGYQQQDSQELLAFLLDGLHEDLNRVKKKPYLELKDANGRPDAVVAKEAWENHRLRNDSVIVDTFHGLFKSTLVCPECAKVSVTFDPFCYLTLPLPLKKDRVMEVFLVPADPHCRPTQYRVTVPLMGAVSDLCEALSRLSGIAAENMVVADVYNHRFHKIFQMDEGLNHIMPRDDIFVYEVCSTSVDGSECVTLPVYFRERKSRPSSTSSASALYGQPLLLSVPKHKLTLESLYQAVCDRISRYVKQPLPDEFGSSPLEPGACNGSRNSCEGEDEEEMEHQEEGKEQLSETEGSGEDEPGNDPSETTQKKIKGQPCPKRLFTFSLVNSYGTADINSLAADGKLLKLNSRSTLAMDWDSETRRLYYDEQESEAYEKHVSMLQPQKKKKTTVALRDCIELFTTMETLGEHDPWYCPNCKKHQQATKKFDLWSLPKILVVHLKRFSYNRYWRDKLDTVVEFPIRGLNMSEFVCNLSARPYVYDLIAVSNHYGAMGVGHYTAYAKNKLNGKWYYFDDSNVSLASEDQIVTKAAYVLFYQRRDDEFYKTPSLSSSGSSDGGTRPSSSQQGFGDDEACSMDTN
Procedure, shortened: as §1

Measured: log2 ratio of Biotin-Ahx-Ub-VS probe labelling

O=C(CCl)N1CCN(C(=O)Nc2ccccc2)CC1
inactive: USP34 -0.102 | USP36 -0.282 | USP38 0.184 | USP39 -0.0496 | USP4 0.0949
